The values below come from publication PMC5892938, “SARNAclust: Semi-automatic detection of RNA protein binding motifs from immunoprecipitation data”.

Over roughly 11,000 sequences, “log2 fold change” has its median near 0.00022; the highest 2% begin near 0.34. The list shows a part of the results.

The target of this experiment is GST-SBP-SLBP (stem-loop binding protein) (Homo sapiens, UniProt Q14493 1-270). In words: targeted RNA Bind-n-Seq; RBNS binding buffer: 25 mM Tris pH 7.5, 150 mM KCl, 3 mM MgCl2, 0.1% Tween, 0.5 mg/mL BSA, 1 mM DTT; 27 nM protein, 750 pM RNA pool; temperature not stated; high values mean tight binding. As to conditions: protein: recombinant; tags: N-terminal GST and SBP (pGEX6P1-SBP); structured_RNA. The method, boiled down:
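Read counts per sequence supply the binding signal, defined as the DEseq fold change on a binary-logarithm scale. These counts came from RNA of a designed, T7-transcribed oligo pool at 750 pM that bound 27 nM of GST-SBP-tagged protein, made in Rosetta(DE3) pLysS E. coli and glutathione-purified, in RBNS binding buffer. The bound RNA was reverse transcribed with a 10-nucleotide barcoded primer, PCR-amplified and sequenced on a MiSeq with 200-cycle paired-end reads, then processed with FLASH and HISAT2 and collapsed by barcode.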
As to “GGUCACGUCUCAAUCAACUCCUCGGAGGGGGGGAAAACCCCUUUACCCUCAUAUUCAACAGCUCGCAGUCAAG”, the binding signal was determined as 0.374 ± 0.433 log2 fold change.
The same measure for “GGUCACGUCUCAAUCAACUCUCCAGAGGGGGGGAAAACCCCUUUACCCUCACAUUCAACAGCUCGCAGUCAAG”: 0.328 ± 0.444 log2 fold change; for “GGUCACGUCUCAAUCAACUCCUCGGAGGGGGGGAAAACCCCUUUACCCUCACAUUCAACAGCUCGCAGUCAAG”: 0.424 ± 0.434 log2 fold change; for “GGUCACGUCUCAAUCAACUCAUCAGAGGGGGGGAAAACCCCUUUGCCCUCCACAUCAACAGCUCGCAGUCAAG”: 0.401 ± 0.446 log2 fold change.
Consider “GGUCACGUCUCAAUCAACUCCUCAGAGGGGGGGAAAACCCCUUUGCCCUCCAAAUCAACAGCUCGCAGUCAAG”, for which the binding signal came to 0.317 ± 0.412 log2 fold change.
Regarding “GGUCACGUCUCAAUCAACUCAGAAGAGGGGGGGAAAACCCCUUUGCCCUCCAUAUCAACAGCUCGCAGUCAAG”, the binding signal came to 0.327 ± 0.401 log2 fold change.
For the sequence “GGUCACGUCUCAAUCAACUCCCCAGAGGGGGGGAAAACCCCUUUGCCCUCAAUAUCAACAGCUCGCAGUCAAG”, the binding signal was 0.552 ± 0.441 log2 fold change.
Regarding “GGUCACGUCUCAAUCAACUCCACAGAGGGGGGGAAAACCCCUUUGCCCUCCAUAUCAACAGCUCGCAGUCAAG”, the binding signal is 0.437 ± 0.447 log2 fold change.
Turning to “GGUCACGUCUCAAUCAACUCUCCAGAGGGGGGGAAAACCCCUUUGCCCUCCACAUCAACAGCUCGCAGUCAAG”, the binding signal was 0.318 ± 0.411 log2 fold change.
Consider “GGUCACGUCUCAAUCAACUCAUUCCCCAGGGAAAGCCCUGGCUUUUUCAACAGCUCGCAGUCAAG”, for which the binding signal is 0.512 ± 0.316 log2 fold change.
The same measure for “GGUCACGUCUCAAUCAACUCAUCCCCCAGGGAAAGCCCUGGCUUACUCAACAGCUCGCAGUCAAG”: 0.352 ± 0.269 log2 fold change.
Consider “GGUCACGUCUCAAUCAACUCUAUCCCCAGGGAAACCCCUGGCUUACUCAACAGCUCGCAGUCAAG”, for which the binding signal is 0.376 ± 0.273 log2 fold change.
In the case of “GGUCACGUCUCAAUCAACUCAAUCCCCAGGGAAAUCCCUGGCUUACUCAACAGCUCGCAGUCAAG”, the binding signal was 0.371 ± 0.289 log2 fold change.
Then “GGUCACGUCUCAAUCAACUCUAUCCCCAGGGAAAGCCCUGGCUUACUCAACAGCUCGCAGUCAAG”, with 0.3 ± 0.283 log2 fold change; and “GGUCACGUCUCAAUCAACUCAUUUCCCAGGGAAAGCCCUGGUAAUCUCAACAGCUCGCAGUCAAG”, with 0.334 ± 0.275 log2 fold change.
On to “GGUCACGUCUCAAUCAACUCAUCCCCCAGGGAAAUCCCUGGCUUACUCAACAGCUCGCAGUCAAG”, for which the binding signal was found to be 0.468 ± 0.259 log2 fold change.
In the case of “GGUCACGUCUCAAUCAACUCUUCUUCCAGGGAAAGCCCUGGCUAUUUCAACAGCUCGCAGUCAAG”, the binding signal turned out to be 0.333 ± 0.251 log2 fold change.
For the sequence “GGUCACGUCUCAAUCAACUCUUUUUCCAGGGAAAGCCCUGGCAUGUUCAACAGCUCGCAGUCAAG”, the binding signal is 0.337 ± 0.241 log2 fold change.
In the case of “GGUCACGUCUCAAUCAACUCAGUCCCCAGGGAAAGCCCUGGCAUAUUCAACAGCUCGCAGUCAAG”, the binding signal came out at 0.34 ± 0.375 log2 fold change.
In the case of “GGUCACGUCUCAAUCAACUCAUCUUCCAGGGAAAGCCCUGGCUUUCUCAACAGCUCGCAGUCAAG”, the binding signal was determined as 0.425 ± 0.292 log2 fold change.
For “GGUCACGUCUCAAUCAACUCAACUCCCAGGGAAAUCCCUGGUUAUCUCAACAGCUCGCAGUCAAG”, the binding signal is 0.334 ± 0.284 log2 fold change.
Then “GGUCACGUCUCAAUCAACUCAGUUCCCAGGGAAAGCCCUGGCAUUUUCAACAGCUCGCAGUCAAG”, with 0.449 ± 0.362 log2 fold change.
“GGUCACGUCUCAAUCAACUCAAUCCCCAGGGAAAUCCCUGGUUUACUCAACAGCUCGCAGUCAAG”: the binding signal was found to be 0.393 ± 0.26 log2 fold change.
The same measure for “GGUCACGUCUCAAUCAACUCUUUUUCCAGGGAAAGCCCUGGCUAUGUCAACAGCUCGCAGUCAAG”: 0.31 ± 0.256 log2 fold change; for “GGUCACGUCUCAAUCAACUCUAUCUCCAGGGAAACCCCUGGCAAACUCAACAGCUCGCAGUCAAG”: 0.323 ± 0.268 log2 fold change; for “GGUCACGUCUCAAUCAACUCUAUCUCCAGGGAAAACCCUGGCUAUUUCAACAGCUCGCAGUCAAG”: 0.433 ± 0.244 log2 fold change.
On to “GGUCACGUCUCAAUCAACUCUAUCUCCAGGGAAAGCCCUGGUUAUCUCAACAGCUCGCAGUCAAG”, for which the binding signal was found to be 0.334 ± 0.307 log2 fold change.
Turning to “GGUCACGUCUCAAUCAACUCAUCCUCCAGGGAAACCCCUGGCUAUUUCAACAGCUCGCAGUCAAG”, the binding signal was determined as 0.363 ± 0.269 log2 fold change.
“GGUCACGUCUCAAUCAACUCAAUCUCCAGGGAAAGCCCUGGCUAACUCAACAGCUCGCAGUCAAG”: the binding signal was determined as 0.405 ± 0.277 log2 fold change.
As to “GGUCACGUCUCAAUCAACUCUAUCUCCAGGGAAAGCCCUGGCUUACUCAACAGCUCGCAGUCAAG”, the binding signal was 0.329 ± 0.278 log2 fold change.
For the sequence “GGUCACGUCUCAAUCAACUCUAUCUCCAGGGAAACCCCUGGCUAACUCAACAGCUCGCAGUCAAG”, the binding signal was 0.366 ± 0.263 log2 fold change.
Regarding “GGUCACGUCUCAAUCAACUCAUCCUCCAGGGAAACCCCUGGCUAUCUCAACAGCUCGCAGUCAAG”, the binding signal is 0.3 ± 0.279 log2 fold change.
On to “GGUCACGUCUCAAUCAACUCUAUCUCCAGGGAAAACCCUGGCUAACUCAACAGCUCGCAGUCAAG”, for which the binding signal worked out at 0.369 ± 0.3 log2 fold change.
Then “GGUCACGUCUCAAUCAACUCAUUUUCCAGGGAAAUCCCUGGCAUAUUCAACAGCUCGCAGUCAAG”, with 0.33 ± 0.202 log2 fold change; and “GGUCACGUCUCAAUCAACUCUAUCCCCAGGGAAAACCCUGGCUAUCUCAACAGCUCGCAGUCAAG”, with 0.336 ± 0.26 log2 fold change.
Consider “GGUCACGUCUCAAUCAACUCAUCCUCCAGGGAAAACCCUGGCAUAUUCAACAGCUCGCAGUCAAG”, for which the binding signal came out at 0.384 ± 0.243 log2 fold change.
Then “GGUCACGUCUCAAUCAACUCAUCUCCCAGGGAAAACCCUGGCUAUCUCAACAGCUCGCAGUCAAG”, with 0.3 ± 0.284 log2 fold change; and “GGUCACGUCUCAAUCAACUCUUAAGAGGGGGGGAAAACCCCUUUGCCCUCACACUCAACAGCUCGCAGUCAAG”, with 0.323 ± 0.393 log2 fold change.
The same measure for “GGUCACGUCUCAAUCAACUCUCUAGAGGGGGGGAAAACCCCUUUGCCCUCACUAUCAACAGCUCGCAGUCAAG”: 0.386 ± 0.408 log2 fold change; for “GGUCACGUCUCAAUCAACUCUCUAGAGGGGGGGAAAACCCCUUUGCCCUCACACUCAACAGCUCGCAGUCAAG”: 0.353 ± 0.4 log2 fold change; for “GGUCACGUCUCAAUCAACUCAAAAGAGGGGGGGAAAACCCCUUUACCCUCAUAUUCAACAGCUCGCAGUCAAG”: 0.449 ± 0.451 log2 fold change.
With “GGUCACGUCUCAAUCAACUCCAAAGAGGGGGGGAAAACCCCUUUACCCUCAUCUUCAACAGCUCGCAGUCAAG”, the binding signal stood at 0.443 ± 0.434 log2 fold change.
For the sequence “GGUCACGUCUCAAUCAACUCAAAAGAGGGGGGGAAAACCCCUUUACCCUCAUCUUCAACAGCUCGCAGUCAAG”, the binding signal amounted to 0.535 ± 0.407 log2 fold change.
The same measure for “GGUCACGUCUCAAUCAACUCAAUCCCCAGGGAAAUCCCUGGCAUUCUCAACAGCUCGCAGUCAAG”: 0.318 ± 0.264 log2 fold change; for “GGUCACGUCUCAAUCAACUCAUUCCCCAGGGAAAUCCCUGGCUUAUUCAACAGCUCGCAGUCAAG”: 0.349 ± 0.307 log2 fold change.
For the sequence “GGUCACGUCUCAAUCAACUCUAUUUCCAGGGAAAUCCCUGGCUAACUCAACAGCUCGCAGUCAAG”, the binding signal is 0.335 ± 0.258 log2 fold change.
As to “GGUCACGUCUCAAUCAACUCUAUUUCCAGGGAAAUCCCUGGCUUAUUCAACAGCUCGCAGUCAAG”, the binding signal came out at 0.488 ± 0.245 log2 fold change.
Take “GGUCACGUCUCAAUCAACUCAUCUCCCAGGGAAAUCCCUGGCUUAUUCAACAGCUCGCAGUCAAG”: the binding signal worked out at 0.417 ± 0.302 log2 fold change.
